From PubChem
PLCb3 inh = human PLC-beta3 inhibitors, primary screen, biochemical, fluorescence; 1-phosphatidylinositol 4,5-bisphosphate phosphodiesterase beta-3 (Homo sapiens), Q01970; Purified PLC-beta3, fluorogenic substrate; inhibition, % at 12.2 µM; 370,000 compounds, 0.18% hits; in the data active means inhibition above about 11%
sPLA2-III inh = human group III sPLA2 inhibitors, primary screen, biochemical, QFRET, BODIPY PC-A2 liposome substrate; Group 3 secretory phospholipase A2 (Homo sapiens), Q9NZ20; QFRET BODIPY PC-A2 liposome hydrolysis, fluorescence; inhibition, % at 12.2 µM; 370,000 compounds, 0.56% hits; AID 743126, 2013;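 active means inhibition above mean plus 3 SD of compounds lying within the high and low control bounds, cut at about 19% in these data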
PLC-gamma1 inh = PLC-gamma1 enzyme inhibitors, primary screen, biochemical, fluorescence, purified enzyme. fluorogenic substrate. 370,000 compounds, 0.84% hits. inhibition, % at 12.2 µM. AID 720700, 2013; in the data active means inhibition above about 9.5%
ADAM10 inh = human ADAM10 inhibitors, primary screen, biochemical, QFRET, HTS; Disintegrin and metalloproteinase domain-containing protein 10 (Homo sapiens), O14672; AID 720582, 2013; recombinant ADAM10, EDANS/DABCYL FRET peptide cleavage, 3 h; 370,000 compounds, 0.62% hits; inhibition, % at 7 µM;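 active means inhibition above a per-campaign cutoff equal to the mean of compounds falling between control-based bounds plus 3 SD, cut at about 20% in these data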
ADAM17 inh = ADAM17 inhibitors, primary screen, biochemical, QFRET. 370,000 compounds, 0.83% hits. AID 720648, 2013. recombinant ADAM17, EDANS/DABCYL FRET peptide cleavage. inhibition, % at 6.95 µM;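 active means inhibition above the mean of compounds lying between control limits plus 3 SD, set per campaign, cut at about 8.5% in these data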
KLK7 zymogen act = proKLK7 zymogen activators, primary screen, biochemical, fluorescence intensity | Kallikrein-7 (Homo sapiens), P49862 | AID 652039, 2013 | 370,000 compounds, 0.9% hits | activation, % at 7 µM | purified proKLK7, EDANS-DABCYL substrate fluorescence; 100% is mature enzyme control, 0% vehicle;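 active means activation above the mean of all tested compounds plus 3 SD, computed per campaign excluding outliers beyond control limits, cut at about 13% in these data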
Target sequence (P49862 whole entry, looked up): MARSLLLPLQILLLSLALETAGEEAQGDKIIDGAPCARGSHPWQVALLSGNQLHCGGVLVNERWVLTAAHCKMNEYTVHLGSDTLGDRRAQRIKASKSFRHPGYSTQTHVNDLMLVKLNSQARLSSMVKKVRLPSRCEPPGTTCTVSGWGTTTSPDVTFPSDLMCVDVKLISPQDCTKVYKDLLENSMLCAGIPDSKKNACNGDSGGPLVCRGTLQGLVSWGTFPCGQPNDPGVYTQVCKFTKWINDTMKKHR
ADAM10 confirm = human ADAM10 inhibitors, confirmation, biochemical, QFRET, triplicate; inhibition, % at 6.95 µM; 2,100 compounds, 1% hits; shares compounds with ADAM10 inh; ADAM10 QFRET peptide cleavage, EDANS fluorescence;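 active means inhibition above about 20% chosen separately for each screening run, limit read from the data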
ADAM17 counter = ADAM17 inhibitors, counter-screen for ADAM10 exosite inhibitor project, biochemical, QFRET, high throughput; shares compounds with ADAM10 inh; ADAM17 QFRET peptide cleavage, EDANS fluorescence; inhibition, % at 6.95 µM; 2,100 compounds, 0.5% hits;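 active means mean triplicate inhibition above the solvent-only control wells' mean plus 3 SD, cut at about 12% in these data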
ADAM10 ctr = ADAM10 inhibitors, counter-screen for ADAM17 exosite inhibitor project, biochemical, FRET, human ADAM10; 2,900 compounds, 47% hits; recombinant ADAM10, EDANS/DABCYL FRET peptide cleavage, 3 h; inhibition, % at 6.95 µM; shares compounds with ADAM17 inh;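 active means mean inhibition over the triplicate runs exceeds the activity threshold set in the earlier primary screen, cut at about 20% in these data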
ADAM17 confirm = ADAM17 inhibitors, hit retest, confirmation, biochemical, QFRET peptide cleavage; recombinant ADAM17, EDANS/DABCYL QFRET peptide cleavage; shares compounds with ADAM17 inh; inhibition, % at 6.95 µM; 2,900 compounds, 65% hits;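 active means mean inhibition across replicates above the hit cutoff set in the primary screen, cut at about 8.5% in these data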
A number is an active result. An excerpt weighted towards active compounds, which were near 3.4% of everything screened.

For CC(C)C[C@H](NC(=O)c1nc[nH]c1C(=O)NCc1ccccc1)C(=O)OCc1ccccc1 the results were PLCb3 inh inactive, sPLA2-III inh inactive, PLC-gamma1 inh inactive, ADAM10 inh 25.4, ADAM17 inh 10.3, KLK7 zymogen act inactive, ADAM10 confirm inactive, ADAM17 counter inactive, ADAM10 ctr 34.7 and ADAM17 confirm 15.7.
For CCCN1CCCc2ccccc21 the results were PLCb3 inh inactive, sPLA2-III inh inactive, PLC-gamma1 inh inactive, ADAM10 inh inactive, ADAM17 inh inactive and KLK7 zymogen act inactive.
Screening COC(=O)[C@H](CC(C)C)N(CCCc1cn(Cc2ccc(C)cc2)nn1)S(=O)(=O)c1ccccc1Br returned PLCb3 inh inactive, sPLA2-III inh inactive, PLC-gamma1 inh inactive, ADAM10 inh 22.7, ADAM17 inh 12.6, KLK7 zymogen act inactive, ADAM10 confirm inactive, ADAM17 counter inactive, ADAM10 ctr 23.7 and ADAM17 confirm 15.7.
`Cc1ccc(S(=O)(=O)Nc2ccc(SC(F)F)cc2)c(C)c1` gave PLCb3 inh inactive, sPLA2-III inh inactive, PLC-gamma1 inh inactive, ADAM10 inh 26.6, ADAM17 inh 11.4, KLK7 zymogen act inactive, ADAM10 confirm inactive, ADAM17 counter inactive, ADAM10 ctr 23.4 and ADAM17 confirm 11.1.
Screening CCCCCn1nc(C(=O)N(CC(C)C)c2c(N)n(CCCC)c(=O)[nH]c2=O)c2ccccc2c1=O returned PLCb3 inh inactive, sPLA2-III inh inactive, PLC-gamma1 inh inactive, ADAM10 inh inactive, ADAM17 inh inactive and KLK7 zymogen act inactive.
COc1ccc(Cc2nc3ccc(C(=O)NCC4COCCO4)cc3o2)cc1OC (stereo unspecified) was read as PLCb3 inh inactive, sPLA2-III inh inactive, PLC-gamma1 inh inactive, ADAM10 inh inactive, ADAM17 inh inactive and KLK7 zymogen act inactive.
For O=c1c(O)c(-c2ccc(O)cc2)oc2cc(O)cc(O)c12 the results were PLCb3 inh inactive, sPLA2-III inh inactive, PLC-gamma1 inh inactive, ADAM10 inh 21, ADAM17 inh 8.9, KLK7 zymogen act inactive, ADAM10 confirm inactive, ADAM17 counter inactive, ADAM10 ctr inactive and ADAM17 confirm inactive.
